The record followed here is PubChem BioAssay (NCATS).

Molecules are shown by their SMILES. Records with an inconclusive call do not appear. Active and inactive are the calls of the source. Calls follow the shape of the dose curve; as a rule, active = well fitted curve in the direction sought with a large enough effect; inconclusive = small, poorly fitted or top-dose-only effect, or another doubt; inactive = no such curve, though single readings can be large; an effect the other way counts as inactive or inconclusive.

The nature of assay [1]: Quantitative High-Throughput drug screen in 47 multiple myeloma cell lines against the NCATS MIPE library collection: AMO1_DSMZ cell viability assay (AID 1918927; also: nearly all actives have a fitted effect of over 30% in size). Put shortly: (§1)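 Myeloma cells (500 per well) were exposed to MIPE 4.0 compounds by pin transfer and incubated 48 hours at 37C, 5% CO2. Viability was read as ATP by CellTiter-Glo luminescence, normalised to DMSO (100%) and media-only (0%) wells.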

Assay [2] can be described thus: Quantitative High-Throughput drug screen in 47 multiple myeloma cell lines against the NCATS MIPE library collection: ARP1_JJKsccF8 cell viability assay (AID 1918928; also: nearly all actives have a fitted effect of over 40% in size). Put shortly: (§2)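 Here, 48 h treatment with MIPE 4.0 agents at 37 °C preceded an ATP luminescence read. Plating density was 500 cells per well.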
Assay [3] in a line: Quantitative High-Throughput drug screen in 47 multiple myeloma cell lines against the NCATS MIPE library collection: ARD_JJKsccE7 cell viability assay (AID 1918929). Put shortly: as §1
A short description of assay [4]: Quantitative High-Throughput drug screen in 47 multiple myeloma cell lines against the NCATS MIPE library collection: Karpas620_DSMZ cell viability assay (AID 1918959). Also: nearly all actives have a fitted effect of over 30% in size. Put shortly:
(§3)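 CellTiter-Glo luminescence (ATP) after 48 h compound exposure, 37C/5% CO2; 500 cells/well; MIPE 4.0 approved/investigational drugs pinned in; DMSO = 100%, media only = 0% viability.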

A short description of assay [5]: Quantitative High-Throughput drug screen in 47 multiple myeloma cell lines against the NCATS MIPE library collection: KMM1_JCRB cell viability assay (AID 1918960). Also: nearly all actives have a fitted effect of over 30% in size. Put shortly: as §2
Assay [6] is described as follows: Quantitative High-Throughput drug screen in 47 multiple myeloma cell lines against the NCATS MIPE library collection: KHM11_PLB cell viability assay (AID 1918962). Also: nearly all actives have a fitted effect of over 35% in size. Put shortly: as §3
The nature of assay [7]: Quantitative High-Throughput drug screen in 47 multiple myeloma cell lines against the NCATS MIPE library collection: JIM1_ECACC cell viability assay (AID 1918964). The method in brief:
as §1

Assay [8] is described as follows: Quantitative High-Throughput drug screen in 47 multiple myeloma cell lines against the NCATS MIPE library collection: JIM3_ECACC cell viability assay (AID 1918963; also: nearly all actives have a fitted effect of over 35% in size). The method in brief: as §3
Assay [9] can be described thus: Quantitative High-Throughput drug screen in 47 multiple myeloma cell lines against the NCATS MIPE library collection: EJM_DSMZ cell viability assay (AID 1918926; also: nearly all actives have a fitted effect of over 30% in size). The method in brief:
as §1

Assay [10] can be described thus: Quantitative High-Throughput drug screen in 47 multiple myeloma cell lines against the NCATS MIPE library collection: Karpas417_ECACC cell viability assay (AID 1918961). The following applies: Karpas417 myeloma viability, CellTiter-Glo ATP luminescence, 48 h; viability (% of DMSO): at 45.8 µM (top of the series). The method in brief:
as §1
Potency is read from the fitted curve at half-maximal effect.

In the case of `CNC1CCC(N(Cc2cccc(-c3ccncc3)c2)C(=O)c2sc3c(F)ccc(F)c3c2Cl)CC1` (centres undefined), the Potency was 23.5 µM (active) in assay [1]; 16.6 µM (active) in assay [2]; 29.6 µM (active) in assay [3]; 16.6 µM (active) in assay [4]; 18.7 µM (active) in [5]; 0.469 µM (active) in assay [6]. Moreover, the Potency in assay [7] was 14.8 µM (active).

As to `CCCCCCCCCCCC1=C(O)C(=O)C=C(O)C1=O`, the Potency was 3.32 µM (active) in assay [1]; 11.8 µM (active) in [2]; 1.66 µM (active) in assay [3]; 0.264 µM (active) in assay [4]; 2.96 µM (active) in assay [5]; 4.69 µM (active) in assay [8]. Besides, in assay [7], the Potency is 0.59 µM (active).

As to `C=C1C(=O)OC2C=C(C)CCC=C(C)CCC12` (centres undefined), the Potency in assay [1] was 18.7 µM (active); in assay [2], 20.9 µM (active); in [3], 23.5 µM (active); in assay [4] it was 14.8 µM (active); in assay [5], 16.6 µM (active); in assay [7] it was 14.8 µM (active). In addition, in [6], the Potency entry was “inactive”.

For `Cn1cc(C=C2C(=O)Nc3cccnc32)c2ccccc21`, the Potency result in [9] and in assay [4] was “inactive” each time.

Turning to `O=C(N[C@@H](c1ccccc1)[C@@H]1CCCCN1)c1cccc(C(F)(F)F)c1Cl`, the Potency in assay [9] was 18.7 µM (active). Besides, the Potency result in [4], in assay [5], in [8] and in assay [7] was “inactive” each time.

For `CCn1cc(C(=O)O)c(=O)c2ccc(C)nc21`, the Potency entry in assay [9], in assay [3], in assay [4], in assay [5], in assay [8] and in [7] was “inactive” in each case.

In the case of `COc1ccc(-c2oc3c(CC=C(C)C)c(OC4O[C@H](CO)[C@@H](O)[C@H](O)[C@@H]4O)cc(O)c3c(=O)c2OC2O[C@@H](C)[C@H](O)[C@@H](O)[C@@H]2O)cc1` (some centres undefined), the Potency is 8.33 µM (active) in [1]; 16.6 µM (active) in [2]; 9.35 µM (active) in assay [3]; 11.8 µM (active) in [4]; 10.5 µM (active) in [10]; 20.9 µM (active) in [8].

For the molecule `O=C(O)c1ccc(-c2cc3cccnc3c(-c3ccc4nonc4c3)n2)cc1`, the Potency in assay [9] was 18.7 µM (active); in assay [6], 20.9 µM (active).

In the case of `CC(C)OC(=O)CCCC=CC[C@@H]1[C@H](C=C[C@@H](O)COc2cccc(C(F)(F)F)c2)[C@H](O)C[C@@H]1O`, the Potency result in assay [1], in assay [3], in assay [4], in [5] and in [7] was “inactive” throughout. Also, the Potency in assay [2] is 20.9 µM (active); in assay [6], 23.5 µM (active); in [8], 20.9 µM (active).

Take `CC(C)OC(=O)C(C)(C)Oc1ccc(C(=O)c2ccc(Cl)cc2)cc1`: the Potency in [9] is 10.5 µM (active); in assay [6], 26.4 µM (active). In addition, the Potency result in assay [3], in assay [4] and in assay [5] was “inactive” in each case.

For `COCCOc1nc(-c2ccc(Cl)c(Cl)c2)n(-c2ccc(NC(=O)CCl)cc2)n1`, the Potency in assay [1] is 16.6 µM (active); in [2] it was 23.5 µM (active); in assay [3], 16.6 µM (active); in assay [4], 16.6 µM (active); in assay [5] it was 14.8 µM (active); in assay [10] it was 16.6 µM (active). Moreover, the results for the Potency in assay [6] and in assay [7] were 11.8 µM (active) and 14.8 µM (active), respectively.

As for `O=C(NOCC(O)CO)c1cc(Br)c(F)c(F)c1Nc1ccc(I)cc1F` (centres undefined), the Potency result in assay [9], in assay [4] and in assay [5] was “inactive” in each case.

In the case of `Cc1[nH]c(C=C2C(=O)Nc3ccc(S(=O)(=O)Cc4c(Cl)cccc4Cl)cc32)c(C)c1C(=O)N1CCC[C@H]1CN1CCCC1`, the Potency in [1] is 26.4 µM (active); in assay [2], 23.5 µM (active); in assay [3], 9.35 µM (active); in assay [5] it was 18.7 µM (active); in assay [10], 1.48 µM (active); in assay [6], 8.33 µM (active). The Potency is 18.7 µM (active) in assay [8] and 7.43 µM (active) in [7].

As to `CCOC(CN1C(=O)[C@](CC(=O)Nc2ccc(C)cc2)(NC(=O)Nc2ccc(C)cc2)c2ccccc21)OCC`, the Potency result in assay [9] was “inactive”. For the same molecule, the Potency in [4] and in assay [10] was 16.6 µM (active) each time.

Turning to `O=C(O)c1ccccc1C(=O)Nc1ccc(-c2ccccc2)cc1`, the Potency entry in assay [1], in assay [2], in [3], in [4], in [5] and in [6] was “inactive” each time. Further, the Potency result in assay [8] is “inactive”.

For the molecule `C[C@]12CCC3c4ccc(O)cc4CCC3C1CCC2=O` (some centres undefined), the Potency result in assay [9], in assay [3], in assay [4], in [5], in [6] and in assay [8] was “inactive” in each case.

`NC(CO)(CO)CCc1ccc(Sc2cccc(OCc3ccccc3)c2)cc1Cl`: the Potency in assay [1] is 20.9 µM (active); in [2], 23.5 µM (active); in assay [4], 16.6 µM (active); in [5] it was 18.7 µM (active); in assay [6] it was 7.43 µM (active); in [8], 13.2 µM (active). Besides, in [7], the Potency was 16.6 µM (active).

As for `Oc1ccc(C2CCN(c3ccnc4ccccc34)CC2)cc1O`, the Potency was 18.7 µM (active) in assay [1]; 23.5 µM (active) in assay [2]; 16.6 µM (active) in assay [4]; 8.33 µM (active) in [6]; 11.8 µM (active) in assay [8].

As to `CC[C@@H]1C=C(C)C[C@H](C)C[C@H](OC)[C@H]2O[C@@](O)(C(=O)C(=O)N3CCCC[C@@H]3C(=O)O[C@H](C(C)=C[C@@H]3CC[C@H](Cl)[C@H](OC)C3)[C@H](C)[C@@H](O)CC1=O)[C@H](C)C[C@H]2OC`, the Potency in assay [1] is 9.35 µM (active); in assay [2], 13.2 µM (active); in assay [4], 13.2 µM (active); in assay [5], 8.33 µM (active); in assay [8] it was 18.7 µM (active).

Regarding `O=C1NC(=O)C(=Cc2cccc(C(F)(F)F)c2)S1`, the Potency in assay [9] was 20.9 µM (active); in [10], 26.4 µM (active).
